Only some compounds are listed: those with a hit (about 1.5% of all), similar ones and a draw of the others.
TDP1 inh = blocks human tyrosyl-DNA phosphodiesterase 1; Q9NUW8; recombinant TDP1, AlphaScreen DNA substrate cleavage; Potency, µM (series often up to 130 µM), most hits filed as inhibitors; actives 0.28% (n = 350,000); AID 485290; also: nearly all actives have a fitted effect of over 40% in size
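E. coli-derived human Tdp1, 1 nM final. Cpd preinc 15 min RT; substrate 15 nM final, 5 min RT; AS bead mix 10 ug/ml final, 10 min RT. Signal loss = tyrosine-FITC cleavage. No-enzyme wells = max signal.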
Tb PFK block = blocks T. brucei phosphofructokinase. T. brucei PFK, ADP-Glo luminescence. Potency, µM (series often up to 57.5 µM), actives largely listed as inhibitors. actives 0.17% (n = 330,000); also: nearly all actives have a fitted effect of over 60% in size
Target sequence (O15648 whole entry, looked up): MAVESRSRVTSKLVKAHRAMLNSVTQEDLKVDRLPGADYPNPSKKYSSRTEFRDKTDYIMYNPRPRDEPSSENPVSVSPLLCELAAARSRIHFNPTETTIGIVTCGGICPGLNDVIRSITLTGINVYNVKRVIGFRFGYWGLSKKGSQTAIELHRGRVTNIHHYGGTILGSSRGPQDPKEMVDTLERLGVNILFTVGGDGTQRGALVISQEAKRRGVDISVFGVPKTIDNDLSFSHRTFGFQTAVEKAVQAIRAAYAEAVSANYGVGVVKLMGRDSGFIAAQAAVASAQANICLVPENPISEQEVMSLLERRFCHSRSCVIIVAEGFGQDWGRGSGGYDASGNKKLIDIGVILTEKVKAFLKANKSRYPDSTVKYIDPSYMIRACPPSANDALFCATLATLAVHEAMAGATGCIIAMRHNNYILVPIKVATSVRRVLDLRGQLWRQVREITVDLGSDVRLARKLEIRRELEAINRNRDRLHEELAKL
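Activity is normalized to no-enzyme wells (full inhibition) and 1.25 nM enzyme wells (no inhibition). Reaction: 0.5 mM F6P, 0.1 mM ATP, 45 min RT, ADP-Glo luminescence; concentration-response curves fitted and classed by quality.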
PI5P4K alpha inh = blocks human PI5P4K alpha kinase activity; max response, %; PI5P4Kalpha enzyme, ADP-Glo luminescence, 60 min; active compounds read low; actives 1.2% (n = 330,000); active = max response of -50% or lower; inconclusive = between -30% and -50%; inactive = -30% or higher; also: value at the top dose of about 77 µM
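qHTS, 1536-well: enzyme/substrate mix, compound by pin tool, 5 microM ATP final; RT 60 min; ADP-Glo reagents 1 (45 min) then 2 (30 min); luminescence.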
WRN helicase inh = inhibitors of human WRN helicase. WRN helicase unwinding, fluorescent forked duplex, kinetic. Potency, µM (titrated, usually from 114 µM), actives largely listed as inhibitors. actives 0.46% (n = 360,000); also: nearly all actives have a fitted effect of over 55% in size
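Screening of the MLSMR collection measured strand separation of a quenched forked DNA duplex (100 nM) by 20 nM WRN with 2 mM ATP, all final. Compounds were preincubated with enzyme 15 min at room temperature.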
FEN1 inh = human FEN1 inhibition | AID 588795 | Potency, µM (series often up to 114 µM), most hits filed as inhibitors | Recombinant FEN1 flap cleavage, fluorescence, 15 min | actives 0.35% (n = 390,000); also: nearly all actives have a fitted effect of over 65% in size
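In this screen, 50 nM flap DNA substrate was added to 10 nM FEN1 pretreated with compound for 15 min at room temperature; cleavage was followed with reads at 0 and 15 min, and Hill fitting gave concentration–response parameters.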
PGK inhibitor = T. brucei PGK inhibition. P07378. Potency, µM (highest dose often 57.5 µM), most hits filed as inhibitors. PGK/GAPDH coupled, Kinase-Glo luminescence, 60 min. actives 0.043% (n = 380,000); also: nearly all actives have a fitted effect of over 60% in size
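Recombinant glycosomal PGK reaction used 1,3-bisphosphoglycerate generated in-well by GAPDH (100nM final) in 100mM TEA pH 7.6, 5mM MgCl2, 0.01% Tween-20. After 60 minutes at room temperature, ATP was read by Kinase-Glo Plus luminescence end-point.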
Numbers stand for hits; . = inactive; ? = inconclusive; / = no result given; ! = not confirmed by another sample; [ ] = another dose, or the depositor's remark. Unless noted, calls follow the shape of the dose curve; as a rule, active = well fitted curve in the direction sought with a large enough effect; inconclusive = small, poorly fitted or top-dose-only effect, or another doubt; inactive = no such curve, though single readings can be large; an effect the other way counts as inactive or inconclusive.

SMILES | TDP1 inh | Tb PFK block | PI5P4K alpha inh | WRN helicase inh | FEN1 inh | PGK inhibitor
O=C(N/N=C/c1ccsc1)c1cc2ccccc2o1 | 79µM | . | . | . | . | .
O=c1[nH]c(/C=C/c2ccccc2)c([N+](=O)[O-])c(=O)[nH]1 | . | . | -76 | . | . | .
CSc1cccc(NC(=O)/C=C/c2ccco2)c1 | . | . | -58.1 | .[11.6 µM] | . | .
CN1/C(=C/C=C(C#N)C#N)C(C)(C)c2ccccc21 | . | . | . | . | . | .
C[N+]1(CC(=O)c2ccc(I)cc2)CCCc2ccccc21 (centres undefined) | / | / | / | / | . | /
COc1cc(/C=C2\S/C(=N/S(=O)(=O)c3ccccc3)NC2=O)c([N+](=O)[O-])cc1OC | . | . | -55 | ? | ? | .
Cc1ccccc1NC(=O)CN1C(=O)S/C(=C\c2ccc(-c3cc(C(=O)O)ccc3C)o2)C1=O | / | . | -79 | ? | ? | ?
Cc1ccccc1-c1cncnc1NCCN1CCOCC1 | 35µM | / | / | / | / | /
Cc1c(/C=C2\SC(=O)N(CC(=O)Nc3ccc4c(c3)OCO4)C2=O)c2ccccc2n1C | . | . | / | . | . | .
C=C1C2c3ccccc3C(CC2(C)O[Si](C)(C)C)N1C(=O)OC (centres undefined) | .[21 µM] | / | / | / | / | /
COc1ccc(/C=N/NC(=O)c2[nH]c3ccc(Br)cc3c2-c2ccccc2)c(C(=O)O)c1OC | . | . | . | ? | ? | .
Nc1c(/C=C2/C=CC(=O)C(O)=C2)c(=O)nc2sc(CC(=O)N3CCOCC3)nn12 | / | / | ? | ? | 25µM | ?
CCOc1ccccc1C(=O)N/N=C/c1ccoc1 | 50µM | . | ? | .[11.6 µM] | . | .
Cc1nn(C2CCS(=O)(=O)C2)c(C)c1C=O (centres undefined) | . | . | -67 | ? | . | .
N#Cc1c(N)sc(=S)c2c1CCCCC2 | 10µM | ? | -91 | 20µM | ? | .
Cc1c(C(=O)OC2CCCCC2)[nH]c2c1C(=O)CC(c1ccccc1)C2 (centres undefined) | . | / | / | / | . | .
O=C(/C=C/C#Cc1cccc(NS(=O)(=O)c2ccccc2)c1)NO | . | / | / | / | / | /
COC(=O)C(C)Sc1n[nH]c(=S)s1 (centres undefined) | . | . | -72 | . | . | .
CCOc1ccc(-c2c(C)nn3c(C)c(C(=O)NCCc4ccccc4)cnc23)cc1OCC | . | / | / | / | . | /
CC(C)c1ccc(S(=O)(=O)/N=C2\C=C(NS(=O)(=O)c3ccccc3)C(=O)c3ccccc32)cc1 | / | ? | -68 | ? | ? | .
O=C(O)c1ccc2c(=O)n3c(nc2c1)/C(=C/c1cccc(Cl)c1Cl)CCCC3 | . | . | -73 | . | . | .
CN(C)N=Nc1ccc(/C=C2\C=Cc3ccccc32)cc1 | / | / | / | / | . | /
COCc1cc(=O)[nH]c(Nc2nc(C)c3ccccc3n2)n1 | . | . | / | . | 50.1µM | .
Cc1ccc2nc(-c3ccc(C)c(NC(=O)COc4ccc(Br)cc4)c3)oc2c1 | / | / | / | / | . | /
COC(=O)[C@@H](NC(=O)N1CCc2nc(COc3ccccc3)c3c(c2C1)CO[C@@H](C)C3)C(C)C | .[21 µM] | / | / | / | / | /
SMILES | TDP1 inh | Tb PFK block | PI5P4K alpha inh | WRN helicase inh | FEN1 inh | PGK inhibitor
COc1ccc(CN2C(=O)c3cccc4cccc2c34)cc1F | 50µM | . | . | . | . | .
Fc1ccc(/C=C2\CCCC3=C2Nc2ncnn2C3c2ccc(F)cc2)cc1 (centres undefined) | . | . | . | 50.1µM | . | .
COc1ccc(NC(=O)/C(C#N)=C\c2ccc(Br)o2)cc1 | / | . | -83 | ? | . | .
COc1ccccc1NC(=O)c1cc2ccc(O)cc2o/c1=N\O | . | . | . | ? | . | .
COc1cc(F)c(S(=O)(=O)N2CCN(S(=O)(=O)c3ccc(N)cc3)CC2)c(F)c1 | . | / | / | / | / | /
CCCn1c(-c2ccc(OC)cc2)nc2c(=O)n(C)c(=O)[nH]c21 | . | . | -51 | . | . | .
CC1CCCC(C)N1C(=O)COC(=O)c1cc([N+](=O)[O-])ccc1N1CCOCC1 (centres undefined) | / | . | . | . | . | .
CN1CCC(=NNc2ccc(S(=O)(=O)N3CCOCC3)cc2[N+](=O)[O-])CC1 | . | . | . | . | . | .
COc1cc(/C=N/Nc2nc(=O)[nH]nc2C)cc([N+](=O)[O-])c1O | . | . | -52 | . | . | .
N#Cc1c(-c2ccncc2)c2c([nH]c1=S)CCCC2 | . | ? | -60 | . | . | .
CN(C)S(=O)(=O)c1cccc(NC(=O)COC(=O)/C=C/c2ccc(Br)o2)c1 | / | . | ? | .[11.6 µM] | . | .
O=C(N/N=C/c1ccc2c(c1)OCO2)c1cc2ccccc2o1 | 50µM | . | . | . | . | .
Nc1cc(N)cc(-c2nc3ccccc3[nH]2)c1 | . | . | -64 | . | . | .
N#Cc1c(SCC(N)=O)nc2c(c1-c1ccncc1)CCCC2 | . | . | . | . | . | .
COc1cc(/C=C(\C#N)C(=O)Nc2ccc(C(=O)O)cc2)ccc1OC(=O)c1cccc(F)c1 | 50µM | . | . | . | ? | .
O=C(NCc1ccco1)Nc1nnc([C@H]2C[C@H](O)[C@@H](CO)O2)s1 | / | / | ? | . | / | /
CN1C[C@@H]2[C@@H]3C(=O)N(Cc4ccccc4)C(=O)[C@@H]3[C@](C)(C1=O)N2C(=O)c1ccccc1 | / | / | . | . | . | .
COC(=O)CCN(Cc1ccco1)S(=O)(=O)c1ccc(F)cc1Br | . | / | / | / | . | /
COc1ccc(-c2ccc3c(n2)CCCN3C[C@H](O)CN2CCCc3nc(C)c(C)cc32)cc1 | .[21 µM] | / | / | / | / | /
CN(C)c1ccc(C=NC2CCc3ccccc32)cc1 (centres undefined) | / | / | / | / | . | /
COc1cccc2c(N/N=C/c3ccccc3)cc(C)nc12 | / | . | . | . | . | .
C(=C\c1nccc2ccccc12)/c1ccc(N2CCOCC2)cc1 | / | / | / | / | . | /
O=C(O)c1cc2cc(F)ccc2[nH]1 | 89µM! | . | . | . | . | .
O=C(/C=C/c1ccco1)c1ccc(NC(=O)C23CC4CC(CC(C4)C2)C3)cc1 | . | . | -77 | ? | ? | .
O=S(=O)(NN=C1CCCCCCC1)c1ccccc1 | / | / | . | . | / | .
SMILES | TDP1 inh | Tb PFK block | PI5P4K alpha inh | WRN helicase inh | FEN1 inh | PGK inhibitor
O=C(N=Nc1c(O)[nH]c2ccc(F)cc12)c1ccc(NS(=O)(=O)c2cccs2)cc1 | . | . | . | . | . | .
COc1ccc(NS(=O)(=O)c2ccccc2C(=O)O)cc1 | . | / | / | / | / | /
COc1cc2sc3cc(NCc4ccc5c(c4)OCO5)ccc3c(=O)c2cc1OC | . | . | . | . | ? | .
CC(OC(=O)c1cccs1)C(=O)NC1CCCCC1C (centres undefined) | . | . | . | . | . | .
CCOC(=O)c1sc(NC(=O)C(C)C)c(C#N)c1C | . | . | -68 | ? | . | .
O=C(O)c1cc2cccc(S(=O)(=O)N3CCOCC3)c2cc1O | . | . | -73 | . | . | .
Cc1c(N2C(=O)/C(=C3/C(=O)N(C)c4ccccc43)SC2=S)c(=O)n(-c2ccccc2)n1C | . | . | / | . | . | .
O=C(Cn1ncc(Cl)c(Cl)c1=O)Nc1ccc2c(c1)OCO2 | . | . | -52 | .[11.6 µM] | . | .

Assay outcomes from PubChem.
